# Measured values: PubChem BioAssay AID1159580 (chemical genetic matrix, 2015)
# Several values for one entry are separate records, joined by “and”; a condition that tells them apart may be missing. Equal entries are not always repeated. The whole screen tested about 5,500 compounds, of which about 2,000 (36%) were called active. Another 18% or so got no clear call; they are omitted. Cut-off read from the data, not from the text of the source: active = normalized growth mostly below about 0.91 (no sharp cut-off); inconclusive = no clear call, values can overlap the other calls; inactive = mostly above about 0.92. The list shows a part of the results.
# Experiment: chemical genetic growth profiling, strain panel (AID 1159580);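 note: tested at 20 µM; growth read once vehicle control cultures reached saturation at 30 °C; 1 = growth at the plate median or of vehicle wells; lower values mean less growth of the strain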
# Settings: growth OD
smiles,measurement,setting,value
COc1ccc2c(=O)c(OC)c(-c3ccccc3)oc2c1,normalized growth,"S. cerevisiae deletion strains, locus YBR021W, strain FUR4, stronger effect = lower value",0.758 (active)
same,normalized growth,"S. cerevisiae deletion strains, locus YBR229C, strain ROT2, stronger effect = lower value",0.966 (inactive)
same,normalized growth,"S. cerevisiae deletion strains, locus YCL029C, strain bik1, stronger effect = lower value",0.945 (inactive)
same,normalized growth,"S. cerevisiae deletion strains, locus YDL035C, strain GPR1, stronger effect = lower value",0.83 (active)
same,normalized growth,"S. cerevisiae deletion strains, locus YDL074C, strain BRE1, stronger effect = lower value",0.713 (active)
same,normalized growth,"S. cerevisiae deletion strains, locus YDL101C, strain DUN1, stronger effect = lower value",0.855 (active)
same,normalized growth,"S. cerevisiae deletion strains, locus YDL185W, strain tfp1, stronger effect = lower value",0.951 (inactive)
same,normalized growth,"S. cerevisiae deletion strains, locus YDL192W, strain arf1, stronger effect = lower value",0.829 (active)
same,normalized growth,"S. cerevisiae deletion strains, locus YDR101C, strain arx1, stronger effect = lower value",0.855 (active)
same,normalized growth,"S. cerevisiae deletion strains, locus YDR162C, strain NBP2, stronger effect = lower value",0.68 (active)
same,normalized growth,"S. cerevisiae deletion strains, locus YDR318W, strain mcm21, stronger effect = lower value",0.863 (active)
same,normalized growth,"S. cerevisiae deletion strains, locus YDR388W, stronger effect = lower value",0.929 (inactive)
same,normalized growth,"S. cerevisiae deletion strains, locus YDR502C, strain sam2, stronger effect = lower value",0.836 (active)
same,normalized growth,"S. cerevisiae deletion strains, locus YEL061C, strain CIN8, stronger effect = lower value",0.891 (active)
same,normalized growth,"S. cerevisiae deletion strains, locus YER110C, stronger effect = lower value",0.932 (inactive)
same,normalized growth,"S. cerevisiae deletion strains, locus YER155C, strain BEM2, stronger effect = lower value",0.893 (active)
same,normalized growth,"S. cerevisiae deletion strains, locus YER167W, strain BCK2, stronger effect = lower value",0.858 (active)
same,normalized growth,"S. cerevisiae deletion strains, locus YGL078C, strain dbp3, stronger effect = lower value",0.939 (inactive)
same,normalized growth,"S. cerevisiae deletion strains, locus YGL086W, strain mad1, stronger effect = lower value",0.867 (active)
same,normalized growth,"S. cerevisiae deletion strains, locus YGL248W, strain PDE1, stronger effect = lower value",0.831 (active)
same,normalized growth,"S. cerevisiae deletion strains, locus YGR078C, strain PAC10, stronger effect = lower value",0.743 (active)
same,normalized growth,"S. cerevisiae deletion strains, locus YGR135W, strain pre9, stronger effect = lower value",0.754 (active)
same,normalized growth,"S. cerevisiae deletion strains, locus YGR229C, strain SMI1, stronger effect = lower value",0.477 (active)
same,normalized growth,"S. cerevisiae deletion strains, locus YGR252W, strain gcn5, stronger effect = lower value",0.582 (active)
same,normalized growth,"S. cerevisiae deletion strains, locus YHR030C, strain SLT2, stronger effect = lower value",0.646 (active) and 0.936 (inactive)
same,normalized growth,"S. cerevisiae deletion strains, locus YHR079C, strain IRE1 (second series), stronger effect = lower value",0.943 (inactive)
same,normalized growth,"S. cerevisiae deletion strains, locus YHR079C, strain IRE1, stronger effect = lower value",0.925 (inactive)
same,normalized growth,"S. cerevisiae deletion strains, locus YHR094C, strain hxt1, stronger effect = lower value",0.977 (inactive)
same,normalized growth,"S. cerevisiae deletion strains, locus YHR129C, strain ARP1, stronger effect = lower value",0.858 (active)
same,normalized growth,"S. cerevisiae deletion strains, locus YHR200W, strain rpn10, stronger effect = lower value",0.892 (active)
same,normalized growth,"S. cerevisiae deletion strains, locus YIL066C, strain RNR3, stronger effect = lower value",0.771 (active)
same,normalized growth,"S. cerevisiae deletion strains, locus YIL073C, strain SPO22, stronger effect = lower value",0.862 (inactive)
same,normalized growth,"S. cerevisiae deletion strains, locus YIL125W, strain kgd1, stronger effect = lower value",0.975 (inactive)
same,normalized growth,"S. cerevisiae deletion strains, locus YIR030C, strain dcg1, stronger effect = lower value",0.928 (inactive)
same,normalized growth,"S. cerevisiae deletion strains, locus YJL095W, strain BCK1, stronger effect = lower value",0.454 (active) and 0.941 (inactive)
same,normalized growth,"S. cerevisiae deletion strains, locus YJL134W, strain LCB3, stronger effect = lower value",0.951 (inactive)
same,normalized growth,"S. cerevisiae deletion strains, locus YJL168C, strain set2, stronger effect = lower value",0.97 (inactive)
same,normalized growth,"S. cerevisiae deletion strains, locus YJL187C, strain SWE1 (second series), stronger effect = lower value",0.859 (active)
same,normalized growth,"S. cerevisiae deletion strains, locus YJR043C, strain POL32, stronger effect = lower value",0.797 (active)
same,normalized growth,"S. cerevisiae deletion strains, locus YJR066W, strain TOR1, stronger effect = lower value",0.867 (inactive)
same,normalized growth,"S. cerevisiae deletion strains, locus YJR075W, strain HOC1, stronger effect = lower value",0.89 (inactive)
same,normalized growth,"S. cerevisiae deletion strains, locus YKL009W, strain mrt4, stronger effect = lower value",0.901 (inactive)
same,normalized growth,"S. cerevisiae deletion strains, locus YKL068W, stronger effect = lower value",0.975 (inactive)
same,normalized growth,"S. cerevisiae deletion strains, locus YKL085W, strain MDH1 (second series), stronger effect = lower value",0.974 (inactive)
same,normalized growth,"S. cerevisiae deletion strains, locus YKL085W, strain MDH1, stronger effect = lower value",0.974 (inactive)
same,normalized growth,"S. cerevisiae deletion strains, locus YKL190W, strain CNB1, stronger effect = lower value",0.923 (inactive)
same,normalized growth,"S. cerevisiae deletion strains, locus YKR001C, strain vps1, stronger effect = lower value",0.848 (active)
same,normalized growth,"S. cerevisiae deletion strains, locus YLR039C, strain RIC1, stronger effect = lower value",0.906 (inactive)
same,normalized growth,"S. cerevisiae deletion strains, locus YLR058C, strain SHM2, stronger effect = lower value",0.888 (active)
same,normalized growth,"S. cerevisiae deletion strains, locus YLR102C, strain apc9, stronger effect = lower value",0.95 (inactive)
same,normalized growth,"S. cerevisiae deletion strains, locus YLR113W, strain HOG1, stronger effect = lower value",0.931 (inactive)
same,normalized growth,"S. cerevisiae deletion strains, locus YLR262C, strain YPT6, stronger effect = lower value",0.901 (inactive)
same,normalized growth,"S. cerevisiae deletion strains, locus YLR268W, strain sec22, stronger effect = lower value",0.866 (active)
same,normalized growth,"S. cerevisiae deletion strains, locus YLR330W, strain CHS5, stronger effect = lower value",0.752 (active)
same,normalized growth,"S. cerevisiae deletion strains, locus YLR342W, strain FKS1 (second series), stronger effect = lower value",0.723 (active)
same,normalized growth,"S. cerevisiae deletion strains, locus YLR371W, strain rom2, stronger effect = lower value",0.794 (active)
same,normalized growth,"S. cerevisiae deletion strains, locus YLR418C, strain cdc73, stronger effect = lower value",0.532 (active)
same,normalized growth,"S. cerevisiae deletion strains, locus YML016C, strain PPZ1, stronger effect = lower value",0.947 (inactive)
same,normalized growth,"S. cerevisiae deletion strains, locus YML032C, strain rad52, stronger effect = lower value",0.723 (active)
same,normalized growth,"S. cerevisiae deletion strains, locus YML124C, strain tub3, stronger effect = lower value",0.941 (inactive)
same,normalized growth,"S. cerevisiae deletion strains, locus YMR078C, strain ctf18, stronger effect = lower value",0.893 (active)
same,normalized growth,"S. cerevisiae deletion strains, locus YMR223W, strain ubp8, stronger effect = lower value",0.845 (active)
same,normalized growth,"S. cerevisiae deletion strains, locus YMR263W, strain SAP30, stronger effect = lower value",0.845 (active)
same,normalized growth,"S. cerevisiae deletion strains, locus YMR307W, strain GAS1, stronger effect = lower value",0.658 (inactive)
same,normalized growth,"S. cerevisiae deletion strains, locus YNL067W, strain RPL9B, stronger effect = lower value",0.856 (active)
same,normalized growth,"S. cerevisiae deletion strains, locus YNL183C, strain NPR1, stronger effect = lower value",0.916 (inactive)
same,normalized growth,"S. cerevisiae deletion strains, locus YNL233W, strain BNI4, stronger effect = lower value",0.717 (active)
same,normalized growth,"S. cerevisiae deletion strains, locus YNL250W, strain rad50, stronger effect = lower value",0.969 (inactive)
same,normalized growth,"S. cerevisiae deletion strains, locus YNL271C, strain bni1, stronger effect = lower value",0.921 (inactive)
same,normalized growth,"S. cerevisiae deletion strains, locus YNL298W, strain CLA4, stronger effect = lower value",0.894 (active)
same,normalized growth,"S. cerevisiae deletion strains, locus YNL307C, strain MCK1, stronger effect = lower value",0.676 (active)
same,normalized growth,"S. cerevisiae deletion strains, locus YNL322C, strain KRE1, stronger effect = lower value",0.95 (inactive)
same,normalized growth,"S. cerevisiae deletion strains, locus YNR052C, strain pop2, stronger effect = lower value",0.882 (active)
same,normalized growth,"S. cerevisiae deletion strains, locus YOL006C, strain TOP1, stronger effect = lower value",0.396 (active)
same,normalized growth,"S. cerevisiae deletion strains, locus YOL012C, strain htz1",0.856 (inactive)
same,normalized growth,"S. cerevisiae deletion strains, locus YOL147C, strain pex11, stronger effect = lower value",0.904 (active)
same,normalized growth,"S. cerevisiae deletion strains, locus YOR061W, strain CKA2, stronger effect = lower value",0.942 (inactive)
same,normalized growth,"S. cerevisiae deletion strains, locus YOR069W, strain VPS5, stronger effect = lower value",0.909 (active)
same,normalized growth,"S. cerevisiae deletion strains, locus YOR136W, strain idh2, stronger effect = lower value",0.95 (inactive)
same,normalized growth,"S. cerevisiae deletion strains, locus YOR144C, strain elg1, stronger effect = lower value",0.924 (active)
same,normalized growth,"S. cerevisiae deletion strains, locus YOR184W, strain ser1, stronger effect = lower value",0.622 (active)
same,normalized growth,"S. cerevisiae deletion strains, locus YOR231W, strain MKK1, stronger effect = lower value",0.921 (inactive)
same,normalized growth,"S. cerevisiae deletion strains, locus YOR316C, strain cot1, stronger effect = lower value",0.953 (inactive)
same,normalized growth,"S. cerevisiae deletion strains, locus YPL055C, strain LGE1, stronger effect = lower value",0.752 (active)
same,normalized growth,"S. cerevisiae deletion strains, locus YPL256C, strain CLN2, stronger effect = lower value",0.932 (inactive)
same,normalized growth,"S. cerevisiae deletion strains, locus YPR119W, strain clb2, stronger effect = lower value",0.936 (inactive)
same,normalized growth,"S. cerevisiae deletion strains, locus YPR141C, strain kar3, stronger effect = lower value",0.978 (inactive)
same,normalized growth,"S. cerevisiae deletion strains, locus YPR163C, strain tif3, stronger effect = lower value",0.853 (active)
same,normalized growth,"S. cerevisiae deletion strains, locus YPR167C, strain met16, stronger effect = lower value",0.901 (active)
same,normalized growth,"S. cerevisiae deletion strains, strain wtn01, stronger effect = lower value",0.887 (active)
same,normalized growth,"S. cerevisiae strains, strain wild type, stronger effect = lower value",0.884 (active)
